Hits are enriched below; roughly 2% of the tested compounds scored in any of these assays.
S1P4 agonist = human S1P4 receptor agonism; activation, % at 4.98 µM; O95977; S1P4-expressing cell line, agonist reporter assay; 220,000 compounds, 0.35% hits; in the data active means activation above about 11%;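 further: 0% = DMSO vehicle and 100% = reference agonist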
Target sequence (O95977 whole entry, looked up): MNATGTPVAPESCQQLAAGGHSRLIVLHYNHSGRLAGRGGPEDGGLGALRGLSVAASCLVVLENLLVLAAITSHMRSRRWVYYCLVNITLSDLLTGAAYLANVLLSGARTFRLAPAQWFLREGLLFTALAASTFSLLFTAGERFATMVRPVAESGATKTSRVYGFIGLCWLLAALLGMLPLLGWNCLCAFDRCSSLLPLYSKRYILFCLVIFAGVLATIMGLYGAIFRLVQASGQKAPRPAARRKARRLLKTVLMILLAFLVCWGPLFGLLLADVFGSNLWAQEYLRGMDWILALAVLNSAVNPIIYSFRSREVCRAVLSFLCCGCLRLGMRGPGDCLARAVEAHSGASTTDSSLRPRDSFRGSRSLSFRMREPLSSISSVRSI
PGE2 EP2 inh = inhibitors of human EP2 prostaglandin E2 receptor; C6 glioma cells expressing human EP2, cAMP TR-FRET; cells stimulated with saturating PGE2; 260,000 compounds, 0.52% hits; inhibition, % at 25 µM;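 active means percent inhibition above 40 after rounding to a whole number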;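 further: rat C6 glioma host cells with rolipram phosphodiesterase inhibitor present; the protocol text gives 20 µM as final concentration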
S1P3 antagonist = blocks the human S1P3 receptor. 170,000 compounds, 0.27% hits. Q99500. AID 485. CHO S1P3 NFAT-BLA reporter, FRET fluorescence, antagonist mode. inhibition, % at 4.98 µM;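 active means inhibition above the plate cutoff, the mean inhibition of test wells on that plate plus 3 SD, cut at about 28% in these data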;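 further: cells challenged with S1P at its EC80 of 0.8 µM; blue over green emission ratio from cleaved BLA substrate after 4 h stimulation; 0% = S1P-stimulated wells and 100% = unstimulated DMSO-only wells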
S1P4 antagonist = antagonists of human S1P4 receptor; O95977; inhibition, % at 4.98 µM; 220,000 compounds, 0.26% hits; AID 1510; S1P4-expressing cells, antagonist mode, reporter read-out; in the data active means inhibition above about 29%;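 further: 0% = wells stimulated with agonist and 100% = vehicle wells without agonist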
EP2 modulator = modulators of human EP2 prostaglandin E2 receptor; P43116; EP2-expressing cells, cAMP HTRF FRET, PGE2 co-stimulation; induction, % at 25 µM; 260,000 compounds, 0.83% hits; AID 940;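 active means compounds whose cAMP rise, as percent of the full-agonist control response, exceeds 60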;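 further: rat C6 glioma line stably carrying human EP2 under a CMV promoter; the protocol text gives 20 µM as final concentration; 100% = response of wells given 1 µM PGE2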
Active calls of the source: *; ! = repeats disagree.

Screening CCc1cc2ccccc2nc1SCC(=O)N(C(C)C)C(C)C returned PGE2 EP2 inh 10.3 and EP2 modulator 24.8.
For CCN1CCN(c2ncnc3c2cnn3-c2ccccc2)CC1 the results were S1P4 agonist -0.3, PGE2 EP2 inh 11.9, S1P3 antagonist 90.1*, S1P4 antagonist 0.4 and EP2 modulator -16.1.
`COC(=O)C(C)(C)ONC(=O)Nc1ccc(Br)cc1` gave S1P4 agonist -1.1, PGE2 EP2 inh 5.2, S1P3 antagonist 2.2, S1P4 antagonist 5.7 and EP2 modulator 0.6.
`N#C/C(=C\Nc1ccccc1O)c1nc2ccccc2o1` gave S1P4 agonist 1.5, PGE2 EP2 inh 54.2*, S1P3 antagonist 0.2, S1P4 antagonist -10.3 and EP2 modulator -105.3.
`O=C1NC(=O)N(c2ccc(F)cc2)C(=O)/C1=C/c1ccco1` gave PGE2 EP2 inh 53.3* and EP2 modulator -120.2.
CCOC(=O)c1cnc(-n2nc(C)cc2C)nc1Nc1ccc(N(C)C)cc1 was read as S1P4 agonist 0.3, PGE2 EP2 inh 7.1, S1P3 antagonist 36.6, S1P4 antagonist -11.2 and EP2 modulator 62.1*.
Screening COC(=O)c1scc(C)c1N/N=C(\C)c1ccc(F)cc1 returned S1P4 agonist -3.5, PGE2 EP2 inh 3.7, S1P4 antagonist -17.5 and EP2 modulator 60.6*.
For O=C(NC1CCCC1)C(c1ccc(N2CCOCC2)cc1)N(Cc1cccs1)C(=O)c1ccco1 (centres undefined) the results were PGE2 EP2 inh 11.9 and EP2 modulator 8.8.
CCOC(=O)c1cc(C)sc1NC(=O)c1ccccc1Cl was read as PGE2 EP2 inh 8.8 and EP2 modulator 71.5*.
For CCOC(=O)CSc1nc2c(C)c(C)ccc2cc1C the results were PGE2 EP2 inh 11.7 and EP2 modulator 88.2*.
Cc1cc(C(C)(C)C)oc1C(=O)N(CC(=O)NC1CCCC1)c1c(C)cccc1C was read as S1P4 agonist 1.2, PGE2 EP2 inh 11.2, S1P4 antagonist 0.0 and EP2 modulator 64.0*.
For O=C(CN1C(=O)[C@H]2CCCN2C(=O)c2ccccc21)NCc1cccs1 the results were PGE2 EP2 inh 6.7 and EP2 modulator -9.5.
`Cc1cc(C(C)(C)C)oc1C(=O)N(CC(=O)NC1CCCC1)c1ccc(F)cc1` gave S1P4 agonist 3.2, PGE2 EP2 inh 14.6, S1P4 antagonist -10.5 and EP2 modulator 1.4.
For O=c1c2ccccc2nc(/C=C/c2cccnc2)n1Cc1ccccc1 the results were S1P4 agonist -0.5, PGE2 EP2 inh 2.9, S1P3 antagonist 6.2, S1P4 antagonist 0.6 and EP2 modulator 15.9.
Screening CCC(CN1CCN(C)CC1)NC(=O)Cc1ccc2c(c1)CCC2 (centres undefined) returned PGE2 EP2 inh 46.0* and EP2 modulator -33.3.
For O=C(C1CCCCC1)N(Cc1ccco1)c1nc(-c2ccccc2)cs1 the results were PGE2 EP2 inh 12.7 and EP2 modulator 25.5.
Screening CC(C)C(=O)N1CCN(c2ccc(NC(=O)c3cccc(F)c3)cc2Cl)CC1 returned PGE2 EP2 inh 20.0 and EP2 modulator -41.0.
For C=C(C)CSc1nc2ccccc2c(=O)n1Cc1ccccc1 the results were PGE2 EP2 inh 9.0 and EP2 modulator 25.6.
CSC1=NCCN1C(=O)c1ccc(S(=O)(=O)N2CCCCC2)cc1 was read as S1P4 agonist 166.4*, PGE2 EP2 inh 13.6, S1P3 antagonist 3.9, S1P4 antagonist -5.6 and EP2 modulator -2.4.
CCOc1ccccc1C(=O)N(CC)Cc1cc2ccccc2[nH]c1=O was read as PGE2 EP2 inh 11.1 and EP2 modulator -15.6.
O=S(=O)(c1ccc(Br)cc1)N1CCN(S(=O)(=O)c2ccc(Br)cc2)CC1 was read as PGE2 EP2 inh 41.6* and EP2 modulator -1.4.
`CCN(CC)CC[n+]1ccc2c(C)c3[nH]c4ccc(O)cc4c3c(C)c2c1` gave PGE2 EP2 inh 43.6* and EP2 modulator 7.2.
For CCCCN(CC)C(=O)c1ccc(Cl)cc1 the results were S1P4 agonist 2.1, PGE2 EP2 inh 5.7, S1P3 antagonist -13.7, S1P4 antagonist -4.9 and EP2 modulator 13.3.
For CN1CCCC1c1cccnc1 (centres undefined) the results were PGE2 EP2 inh 18.1.
Screening O=C(NCCc1nc(-c2ccncc2)n[nH]1)c1nccc2ccccc12 returned PGE2 EP2 inh 5.2 and EP2 modulator -37.8.
Screening O=[N+]([O-])c1cc(Cc2cc([N+](=O)[O-])c3cccnc3c2O)c(O)c2ncccc12 returned PGE2 EP2 inh 75.4* and EP2 modulator -16.4.
For COc1ccc2c(c1OC)C(=O)O[C@@H]2[C@H]1c2c(cc3c(c2OC)OCO3)CCN1C the results were S1P4 agonist -4.6, PGE2 EP2 inh 10.2, S1P3 antagonist -1.3, S1P4 antagonist -8.1 and EP2 modulator 61.3*!.
For O=C(/C=C/c1ccccc1)NCCc1c[nH]c2ccccc12 the results were PGE2 EP2 inh 74.2* and EP2 modulator -133.6.
`CN1CCC[C@H]1c1cccnc1.O=C(O)c1ccccc1O.O=C([OH2+])c1ccccc1O.O=C([OH2+])c1ccccc1O.O=C([OH2+])c1ccccc1O.[Cu]` gave PGE2 EP2 inh 40.3* and EP2 modulator 9.4.
For COc1ccc2nc3cc(Cl)ccc3c(Nc3ccc(O)c(CN4CCN(C)CC4)c3)c2c1 the results were PGE2 EP2 inh 89.8* and EP2 modulator -33.6.
`O=[N+]([O-])c1ccc2c(c1)Cc1cc(N=Cc3ccc4c(c3)OCO4)ccc1-2` gave PGE2 EP2 inh 50.8* and EP2 modulator -25.9.
For O=C1c2ccccc2C(=Nc2ccccc2)C1c1cccc(Br)c1 (centres undefined) the results were S1P4 agonist 0.6, PGE2 EP2 inh 10.6, S1P4 antagonist -14.1 and EP2 modulator 8.5.
`O=C1COc2nc3ccccc3cc2CN1Cc1ccc(F)cc1` gave EP2 modulator 2.7.
Screening CC(C)(C)c1ccc2c(c1)C(=O)c1ccccc1C2=O returned S1P4 agonist 0.7, PGE2 EP2 inh 8.8, S1P3 antagonist -8.7, S1P4 antagonist -13.4 and EP2 modulator 15.9.
Screening O=c1[nH]c(/C=C\c2ccc(N3CCCC3)cc2)nc(O)c1[N+](=O)[O-] returned PGE2 EP2 inh 13.6 and EP2 modulator -17.0.

Screens from PubChem.
